The results in this text go back to PubChem BioAssay (Tox21).

A number with no mark means an inactive call. Entries that show only a call come without a potency. Activity calls are given as the source filed them. The call rests on the fitted dose curve.

In the assay the target is Acetylcholinesterase (Homo sapiens) (UniProt P22303). As to the kind of experiment: Acetylcholinesterase (AChE) small molecule antagonists: enzyme-based qHTS assay with human liver microsomes (AID 1347399). Further: nearly all actives have a fitted effect of over 60% in size. To be noted: Potency: qHTS inhibition; outcome: qHTS inhibition; series mostly up to 115 µM. The procedure, abridged: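 Recombinant human AChE (50 mU/mL in the enzyme mix) and human liver microsomes (0.25 mg/mL final) were preincubated with compound and NADPH (0.25 mg/mL final) for 30 min at 37 C. Acetylthiocholine/DTNB was then added; thiocholine was read colorimetrically after 10 min at room temperature.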
Sequence of Acetylcholinesterase (Homo sapiens) (P22303 whole entry, looked up): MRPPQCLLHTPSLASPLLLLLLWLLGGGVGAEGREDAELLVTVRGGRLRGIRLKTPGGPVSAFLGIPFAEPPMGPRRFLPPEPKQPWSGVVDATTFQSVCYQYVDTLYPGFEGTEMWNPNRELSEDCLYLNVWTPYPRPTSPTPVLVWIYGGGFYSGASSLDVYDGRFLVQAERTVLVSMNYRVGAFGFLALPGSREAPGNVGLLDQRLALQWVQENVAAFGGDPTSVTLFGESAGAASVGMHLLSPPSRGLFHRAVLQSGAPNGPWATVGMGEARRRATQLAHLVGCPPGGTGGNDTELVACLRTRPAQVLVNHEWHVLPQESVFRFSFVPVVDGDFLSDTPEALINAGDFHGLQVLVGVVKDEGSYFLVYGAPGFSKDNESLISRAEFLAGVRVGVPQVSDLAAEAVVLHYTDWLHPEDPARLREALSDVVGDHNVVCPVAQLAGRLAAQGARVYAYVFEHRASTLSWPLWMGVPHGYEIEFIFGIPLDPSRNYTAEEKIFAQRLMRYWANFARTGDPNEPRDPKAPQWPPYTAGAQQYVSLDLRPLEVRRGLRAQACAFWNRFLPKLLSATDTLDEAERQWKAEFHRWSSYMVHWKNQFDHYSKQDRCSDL
In general terms: qHTS replaces the single test concentration by a dilution series.
For `FC(F)(F)C(F)(F)C(F)(F)C(F)(F)CCI`, the Potency entry is “inactive”. For the compound `Cn1ccnc1`, the Potency entry was “inactive”. The same measure, in the same setting: as for `CC(=O)CC(C)=O`, the entry is “inactive”; as for `CC(=O)N1CCN(c2ccc(OC[C@H]3CO[C@](Cn4ccnc4)(c4ccc(Cl)cc4Cl)O3)cc2)CC1`, “inactive”; as for `C=C(C)C1CC=C(C)C(OC(C)=O)C1` (stereo not given), “inactive”. Still for that read-out and setting: the entry for `c1cc(C(c2ccc(OCC3CO3)cc2)c2ccc(OCC3CO3)cc2)ccc1OCC1CO1` (stereo not given) is “inactive”; for `CCCCCCC(C)(C)C(=O)O` it is “inactive”. On to `N[C@@H](COP(=O)(O)O)C(=O)O`, for which the activity change, negative = inhibition is 4.37% [at 23.6 µM].

Consider `CSc1cnc(C)cn1`, for which the Potency entry is “inactive”. Still for that read-out and setting: as for `Nc1ccc(S(=O)(=O)NC(=O)c2ccccc2)cc1`, the entry is “inactive”; as for `Nc1nc(-c2ccc([N+](=O)[O-])cc2)cs1`, “inactive”; as for `C=C1CC[C@H](O)C/C1=C\C=C1/CCC[C@]2(C)[C@@H]([C@H](C)CCCC(C)C)CC[C@@H]12`, “inactive”. On the same count and under the same terms, as for `Oc1ccc2c(c1)CCC2`, the entry is “inactive”; as for `O=C1OCCO1`, “inactive”; as for `ClCCl`, “inactive”.
